Bioassay records from PubChem.
A3A deaminase = APOBEC3A ssDNA deaminase inhibitors, primary screen, selectivity assay for APOBEC3G inhibitor project, biochemical, FAM/TAMRA oligo cleavage fluorescence; DNA dC->dU-editing enzyme APOBEC-3A (Homo sapiens), P31941; recombinant A3A, FAM/TAMRA ssDNA deamination fluorescence; inhibition, % at 20 µM; 330,000 compounds, 0.41% hits;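 active = at least 40% inhibition at 20 µM here, with at most 30% in a related deaminase screen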;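 note: plate controls were A3A with DMSO for no effect and wells lacking A3A enzyme for full effect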
Target sequence (P31941 whole entry, looked up): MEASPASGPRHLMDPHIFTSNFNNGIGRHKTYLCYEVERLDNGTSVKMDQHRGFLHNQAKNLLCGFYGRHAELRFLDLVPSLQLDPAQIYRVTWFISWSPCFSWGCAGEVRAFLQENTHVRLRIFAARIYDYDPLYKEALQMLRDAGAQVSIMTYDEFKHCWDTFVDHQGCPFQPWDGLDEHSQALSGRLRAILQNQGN
A3G deaminase = APOBEC3G DNA deaminase inhibitors, primary screen, biochemical, fluorescence, single-stranded DNA substrate, uHTS | 330,000 compounds, 0.28% hits | recombinant A3G, ssDNA deamination FAM/TAMRA fluorescence | inhibition, % at 20 µM | DNA dC->dU-editing enzyme APOBEC-3G (Homo sapiens), Q9HC16;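 active = inhibition of at least 40% at 20 µM, with no more than 30% in the related APOBEC3A deaminase screen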;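 note: plate controls were DMSO wells with A3G for no effect and wells lacking A3G enzyme for full effect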
Target sequence (Q9HC16 whole entry, looked up): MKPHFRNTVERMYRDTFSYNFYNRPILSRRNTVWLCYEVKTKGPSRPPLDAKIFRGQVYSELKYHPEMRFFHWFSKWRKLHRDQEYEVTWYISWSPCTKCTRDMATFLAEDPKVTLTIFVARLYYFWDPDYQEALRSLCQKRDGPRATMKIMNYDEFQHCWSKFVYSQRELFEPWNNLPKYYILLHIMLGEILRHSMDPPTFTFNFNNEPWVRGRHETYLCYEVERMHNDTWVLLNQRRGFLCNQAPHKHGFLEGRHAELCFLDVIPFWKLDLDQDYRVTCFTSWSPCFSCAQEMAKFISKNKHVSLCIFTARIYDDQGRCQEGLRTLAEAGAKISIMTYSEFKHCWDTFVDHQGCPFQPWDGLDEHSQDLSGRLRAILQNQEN
ADAM10 inh = human ADAM10 inhibitors, primary screen, biochemical, QFRET, HTS. 370,000 compounds, 0.62% hits. recombinant ADAM10, EDANS/DABCYL FRET peptide cleavage, 3 h. inhibition, % at 7 µM;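 active = inhibition above a per-campaign cutoff equal to the mean of compounds falling between control-based bounds plus 3 SD, cut at about 20% in these data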;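 note: 0% = DMSO wells while the 100% control is not disclosed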
NRP1-CendR mod = modulators of CendR peptide binding to NRP-1, primary screen, biochemical, fluorescence polarization, uHTS. inhibition, % at 25 µM. 360,000 compounds, 0.85% hits. FAM-RPARPAR peptide binding to NRP-1;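 active = inhibition or corrected inhibition above about 18%, plus a signal ratio from 0.5 to 1.5, limit read from the data, passing the limit was not always enough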
ADAM17 inh = ADAM17 inhibitors, primary screen, biochemical, QFRET; Disintegrin and metalloproteinase domain-containing protein 17 (Homo sapiens), P78536; recombinant ADAM17, EDANS/DABCYL FRET peptide cleavage; inhibition, % at 6.95 µM; 370,000 compounds, 0.83% hits;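 active = inhibition above the mean of compounds lying between control limits plus 3 SD, set per campaign, cut at about 8.5% in these data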;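 note: 0% = DMSO-only wells as the low control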
ADAM10 counter = ADAM10 inhibitors, counter-screen for ADAM17 exosite inhibitor project, biochemical, FRET, human ADAM10; shares compounds with ADAM17 inh; recombinant ADAM10, EDANS/DABCYL FRET peptide cleavage, 3 h; inhibition, % at 6.95 µM; 2,900 compounds, 47% hits;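 active = mean inhibition over the triplicate runs exceeds the activity threshold set in the earlier primary screen, cut at about 20% in these data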;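 note: 0% = DMSO wells and 100% = marimastat wells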
ADAM17 confirm = ADAM17 inhibitors, hit retest, confirmation, biochemical, QFRET peptide cleavage. shares compounds with ADAM17 inh. recombinant ADAM17, EDANS/DABCYL QFRET peptide cleavage. inhibition, % at 6.95 µM. 2,900 compounds, 65% hits;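 active = mean inhibition across replicates above the hit cutoff set in the primary screen, cut at about 8.5% in these data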;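 note: 0% = DMSO wells and 100% = marimastat wells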
* hit, by the source's call; . = not tested or not shown. In the library only some 2.4% were active in any assay of this set; here they are far more common.

SMILES | A3A deaminase | A3G deaminase | ADAM10 inh | NRP1-CendR mod | ADAM17 inh | ADAM10 counter | ADAM17 confirm
COc1ccccc1CCn1cnc(-c2ccc(F)cc2F)c1CC(C)C | . | . | 12 | . | 10* | 29* | 14*
Cc1cc(NC(=O)/C(C#N)=C/c2ccco2)n(-c2ccccc2)n1 | 2 | -2 | 16 | -8 | 9.0* | 20* | 11*
Cc1c(Cl)c([N+](=O)[O-])nn1CC(=O)NC12CC3CC(CC(C3)C1)C2 | 3 | 5 | 16 | -19 | 11* | -5 | 2
O=C(N[C@@H](Cc1cccnc1)C(=O)N1CCC[C@H]1C(=O)NC1CCCC1)c1cccs1 | . | . | -14 | . | -4 | . | .
Cc1onc(-c2c(F)cccc2Cl)c1C(=O)OCN1C(=O)c2ccccc2C1=O | -2 | -6 | -18 | 14 | 4 | . | .
Cc1cc(NC(=O)Cc2cn(C)c3ccccc23)ccc1Oc1cccnc1 | . | . | -6 | . | -1 | . | .
COc1ccc(NC(=O)N(C)C[C@H]2Oc3c(NC(=O)c4nc5ccccc5s4)cccc3C(=O)N([C@@H](C)CO)C[C@H]2C)cc1 | -5 | -8 | 18 | -4 | 12* | 25* | 13*
COC(=O)[C@@]12CCCCC3=C1N(CCC3)C(=O)[C@H]2CC(=O)NCc1ccc(OC)c(OC)c1 | . | . | -4 | . | 1 | . | .
CC(C)(C)OC(=O)N1O[C@H]2C[C@@H]1[C@@H]1[C@@H]2N=NN1C12CC3CC(CC(C3)C1)C2 | 3 | 3 | 1 | 2 | 2 | . | .
COc1ccc(C2CC(=O)C(c3ccccc3OC)=CN2Cc2ccccc2)cc1 (centres undefined) | . | . | -8 | . | -2 | . | .
N#Cc1ccc(C(=O)Oc2coc(CSc3ncccn3)cc2=O)cc1 | . | . | -4 | . | 0 | . | .
O=C(COC(=O)[C@H](Cc1c[nH]c2ccccc12)NC(=O)c1ccc(Cl)cc1)Nc1ccc2c(c1)OCO2 | -1 | -6 | 15 | -6 | 13* | 36* | 20*
Cc1nn(Cc2ccccc2)c(Cl)c1C(=O)OCc1nnc(-c2ccccc2)o1 | 0 | -2 | 7 | -8 | 2 | . | .
COc1ccc(C)cc1NC(=O)CSc1nnc(CC(=O)Nc2ccccc2C)n1C | 3 | 0 | 7 | 2 | 8.7* | 3 | 0
CC1=C[C@@H]2[C@H]3C(=O)N(Cc4ccccc4)C(=O)[C@H]3[C@@H]1[C@@H]1O[C@@]3(C(=O)N(C)c4ccccc43)C3=C(CCCC3=O)N21 | . | . | -4 | . | -2 | . | .
CC(=NNC(=S)N(Cc1ccccn1)Cc1ccccn1)c1cnccn1 | . | . | -15 | 3 | -7 | . | .
O=C(CSc1nnc(COc2ccccc2)n1-c1ccc(Cl)cc1)Nc1ccc2c(c1)OCCO2 | . | . | 17 | . | 7 | . | .
O=[N+]([O-])c1ccc(Nc2ccc(F)cc2)nc1 | . | . | 3 | 6 | 10* | 3 | 5
NC(=O)[C@H]1CC2(CC(c3cccc(NC(=O)COc4ccc(Cl)cc4)c3)=NO2)CN1C(=O)c1ccccc1C(=O)c1ccccc1 (some centres undefined) | 1 | 9 | 13 | 0 | 8.7* | 24* | 15*
CCOC(=O)c1c(C)[nH]c(C)c1C(=O)COC(=O)/C=C/c1cccc(C(F)(F)F)c1 | . | . | 11 | 8 | 12* | 27* | 15*
O=C1NC[C@H](Cc2ccccc2)N(C[C@H]2CCCN2C[C@H](Cc2ccccc2)N2C[C@H](Cc3ccccc3)N(CC3CCCCC3)C(=O)C2=O)C1=O | . | . | 15 | -8 | 9.0* | 20* | 9.3*
Cc1cc(Nc2ccc(OC(F)F)cc2)cc(=O)n1-c1ccc(OC(F)F)cc1 | . | . | -6 | . | -4 | . | .
NC1=NC2(CCC(c3ccccc3)CC2)n2c(nc3ccccc32)N1 (centres undefined) | 2 | -3 | 0 | 6 | 9.0* | 12 | 7
Oc1ccc(Cl)cc1-c1cc(-c2ccccc2Cl)[nH]n1 | -2 | -3 | 5 | 2 | 3 | . | .
NC(=O)[C@H]1CC2(CC(c3cccc(NC(=O)COc4ccc(Cl)cc4)c3)=NO2)CN1C(=O)CC(c1ccccc1)c1ccccc1 (some centres undefined) | -3 | -5 | 35* | -13 | 18* | 37* | 21*
SMILES | A3A deaminase | A3G deaminase | ADAM10 inh | NRP1-CendR mod | ADAM17 inh | ADAM10 counter | ADAM17 confirm
O=C(CC1SC(=Nc2ccccc2)N(CCc2c[nH]c3ccccc23)C1=O)Nc1ccccc1F (centres undefined) | -4 | -7 | 14 | -34 | 9.9* | 24* | 13*
COc1ccc(C)cc1NC(=O)NNC(=O)C(C)Oc1ccc([N+](=O)[O-])cc1 (centres undefined) | -3 | -3 | 16 | 9 | 9.0* | 13 | 9.0*
CCOc1ccc(N(CC(=O)Nc2c(C)n(C)n(-c3ccccc3)c2=O)S(=O)(=O)c2cccs2)cc1 | . | . | 3 | . | 0 | . | .
CN(CC(=O)Nc1ccc(F)cc1)C(=O)Cn1c(=O)oc2ccccc21 | 2 | -1 | -8 | -8 | -3 | . | .
O[C@H]1C[C@H](c2ccccc2)N(CC2CCCCC2)C[C@@H]1n1cc(C2CC2)nn1 | . | . | 18 | -12 | 9.0* | 21* | 13*
COC(=O)[C@]12C[C@H](CC(=O)N3CCN(C(=O)C4CC4)CC3)C(=O)N(Cc3ccc4c(c3)OCO4)C1=C[C@H](C(C)C)O[C@@H]2C1CC1 | . | . | 4 | . | -1 | . | .
O=c1[nH][nH]c(-c2ccccc2)c1C=Nc1ccc(C(F)(F)F)cc1 | -3 | -6 | 13 | 8 | 13* | 14 | 7
